From the supplement of paper PMC11732987, “Enantioselective OTUD7B fragment discovery through chemoproteomics screening and high-throughput optimisation” (Communications Chemistry, 2025)

Key:
Test in all cases: log2 ratio of Biotin-Ahx-Ub-VS probe labelling (fragment/DMSO); higher = less target engagement (more negative = stronger competition), active = hit call of the paper (q ≤ 0.05, log2 ratio ≤ -1)
Conditions in all cases: compound concentration: 200 uM; treatment time: 3 h
USP34 = USP34 (UniProt Q70CQ2)
Chain of USP34 (Q70CQ2 whole entry, the tested form may be a part): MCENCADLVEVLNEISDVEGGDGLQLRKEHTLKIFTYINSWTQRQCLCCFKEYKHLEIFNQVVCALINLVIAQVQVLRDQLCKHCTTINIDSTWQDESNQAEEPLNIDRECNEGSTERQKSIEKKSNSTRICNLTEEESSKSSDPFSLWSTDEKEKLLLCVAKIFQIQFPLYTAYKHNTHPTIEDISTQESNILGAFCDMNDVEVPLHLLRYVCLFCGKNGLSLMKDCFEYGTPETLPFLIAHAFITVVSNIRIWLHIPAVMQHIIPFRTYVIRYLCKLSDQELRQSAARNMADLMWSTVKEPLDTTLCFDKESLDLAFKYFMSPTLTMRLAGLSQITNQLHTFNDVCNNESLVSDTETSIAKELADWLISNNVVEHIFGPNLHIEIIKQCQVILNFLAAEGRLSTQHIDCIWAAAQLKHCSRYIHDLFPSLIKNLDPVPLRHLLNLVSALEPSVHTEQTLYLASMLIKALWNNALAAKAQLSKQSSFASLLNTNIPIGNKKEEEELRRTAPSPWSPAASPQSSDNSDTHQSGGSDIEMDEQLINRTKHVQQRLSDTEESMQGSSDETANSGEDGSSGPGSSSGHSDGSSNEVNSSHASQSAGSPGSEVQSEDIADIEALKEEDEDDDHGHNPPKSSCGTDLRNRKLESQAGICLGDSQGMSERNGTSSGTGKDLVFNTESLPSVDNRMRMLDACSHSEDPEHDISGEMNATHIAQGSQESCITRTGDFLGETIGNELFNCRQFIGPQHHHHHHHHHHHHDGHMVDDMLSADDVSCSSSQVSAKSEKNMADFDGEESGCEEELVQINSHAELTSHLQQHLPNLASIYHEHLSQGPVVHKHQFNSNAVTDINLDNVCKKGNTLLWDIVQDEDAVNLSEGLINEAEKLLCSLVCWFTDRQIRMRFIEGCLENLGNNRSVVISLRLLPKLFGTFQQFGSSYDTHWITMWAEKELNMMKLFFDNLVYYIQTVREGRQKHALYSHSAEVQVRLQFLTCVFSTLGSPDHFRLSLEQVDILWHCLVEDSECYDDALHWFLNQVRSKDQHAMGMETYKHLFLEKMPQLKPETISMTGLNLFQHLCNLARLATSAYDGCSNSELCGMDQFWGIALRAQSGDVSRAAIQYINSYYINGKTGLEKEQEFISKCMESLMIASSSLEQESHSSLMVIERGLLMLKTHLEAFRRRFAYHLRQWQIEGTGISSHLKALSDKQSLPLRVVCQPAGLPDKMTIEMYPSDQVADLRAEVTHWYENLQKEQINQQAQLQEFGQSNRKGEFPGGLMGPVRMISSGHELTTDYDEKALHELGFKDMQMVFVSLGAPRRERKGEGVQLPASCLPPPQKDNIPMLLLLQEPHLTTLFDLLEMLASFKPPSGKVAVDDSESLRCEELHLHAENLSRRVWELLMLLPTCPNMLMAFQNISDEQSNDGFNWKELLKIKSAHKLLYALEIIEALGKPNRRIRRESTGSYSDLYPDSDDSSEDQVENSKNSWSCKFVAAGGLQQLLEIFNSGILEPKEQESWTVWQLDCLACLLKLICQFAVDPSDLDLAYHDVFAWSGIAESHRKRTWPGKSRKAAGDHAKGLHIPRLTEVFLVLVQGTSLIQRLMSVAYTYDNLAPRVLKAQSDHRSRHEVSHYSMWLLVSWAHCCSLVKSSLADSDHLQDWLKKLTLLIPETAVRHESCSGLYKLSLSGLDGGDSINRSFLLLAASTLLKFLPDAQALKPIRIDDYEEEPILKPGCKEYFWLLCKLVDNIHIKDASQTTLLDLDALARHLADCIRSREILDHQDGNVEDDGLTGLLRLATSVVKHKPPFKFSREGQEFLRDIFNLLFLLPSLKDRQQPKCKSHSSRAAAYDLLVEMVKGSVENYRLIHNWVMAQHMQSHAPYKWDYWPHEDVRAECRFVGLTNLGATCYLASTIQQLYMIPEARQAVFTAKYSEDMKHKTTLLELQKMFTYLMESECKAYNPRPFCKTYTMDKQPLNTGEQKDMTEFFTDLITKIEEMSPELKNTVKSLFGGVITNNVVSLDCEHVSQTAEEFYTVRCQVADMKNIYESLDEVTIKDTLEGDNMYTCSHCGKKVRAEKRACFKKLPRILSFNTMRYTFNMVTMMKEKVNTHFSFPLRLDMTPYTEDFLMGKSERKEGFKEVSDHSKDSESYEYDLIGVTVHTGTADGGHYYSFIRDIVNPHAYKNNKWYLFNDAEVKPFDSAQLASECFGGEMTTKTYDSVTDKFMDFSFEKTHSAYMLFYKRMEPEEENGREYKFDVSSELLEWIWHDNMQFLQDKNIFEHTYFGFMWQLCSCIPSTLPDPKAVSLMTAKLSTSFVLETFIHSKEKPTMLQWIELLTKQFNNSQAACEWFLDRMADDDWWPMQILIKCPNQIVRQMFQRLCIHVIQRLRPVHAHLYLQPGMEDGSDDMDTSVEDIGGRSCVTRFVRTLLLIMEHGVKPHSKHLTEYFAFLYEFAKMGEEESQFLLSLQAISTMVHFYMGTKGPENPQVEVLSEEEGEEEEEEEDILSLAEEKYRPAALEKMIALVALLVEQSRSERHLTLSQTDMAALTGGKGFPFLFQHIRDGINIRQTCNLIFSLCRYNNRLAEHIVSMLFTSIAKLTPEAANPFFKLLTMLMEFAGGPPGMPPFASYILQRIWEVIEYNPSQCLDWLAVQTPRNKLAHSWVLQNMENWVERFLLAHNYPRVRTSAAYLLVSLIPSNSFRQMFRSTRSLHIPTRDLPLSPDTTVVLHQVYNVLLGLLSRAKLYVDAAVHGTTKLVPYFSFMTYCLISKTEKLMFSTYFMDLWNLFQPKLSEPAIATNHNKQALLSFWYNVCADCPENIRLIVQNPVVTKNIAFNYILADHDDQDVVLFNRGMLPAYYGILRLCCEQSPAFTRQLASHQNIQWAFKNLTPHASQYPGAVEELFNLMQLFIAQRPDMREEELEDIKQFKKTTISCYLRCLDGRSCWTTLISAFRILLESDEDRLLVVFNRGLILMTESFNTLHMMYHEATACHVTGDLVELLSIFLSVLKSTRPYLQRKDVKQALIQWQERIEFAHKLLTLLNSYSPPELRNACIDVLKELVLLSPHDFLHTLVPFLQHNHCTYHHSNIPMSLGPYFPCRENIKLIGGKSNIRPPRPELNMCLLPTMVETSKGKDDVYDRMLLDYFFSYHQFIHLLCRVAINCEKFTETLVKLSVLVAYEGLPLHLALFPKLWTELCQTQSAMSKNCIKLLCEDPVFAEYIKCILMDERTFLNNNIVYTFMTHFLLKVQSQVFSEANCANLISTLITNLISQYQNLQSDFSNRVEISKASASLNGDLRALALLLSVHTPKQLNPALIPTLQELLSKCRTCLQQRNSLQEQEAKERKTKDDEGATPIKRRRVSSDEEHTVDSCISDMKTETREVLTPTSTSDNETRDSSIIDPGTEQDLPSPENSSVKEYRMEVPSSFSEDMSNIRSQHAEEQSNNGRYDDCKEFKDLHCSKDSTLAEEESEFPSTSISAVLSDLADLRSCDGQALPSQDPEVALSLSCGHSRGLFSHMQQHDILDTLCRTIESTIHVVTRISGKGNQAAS
Summary of the method: (§1)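 Fragment (200 µM) or vehicle was incubated for 3 h with triplicate HEK293T lysate samples of 495 µg, which were then treated with Biotin-Ahx-Ub-VS at 0.5 µM final for 1 h. Labelled DUBs were enriched on NeutrAvidin, digested with LysC and trypsin, and analysed by diaPASEF LC-MS/MS. Values are average log2 fragment/vehicle ratios from an unpaired t-test on global-median-normalised Spectronaut label-free quantities, using proteins with ≥2 unique peptides.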

USP36 = molecular target: T1, USP36 (UniProt Q9P275)
T1 sequence (whole entry): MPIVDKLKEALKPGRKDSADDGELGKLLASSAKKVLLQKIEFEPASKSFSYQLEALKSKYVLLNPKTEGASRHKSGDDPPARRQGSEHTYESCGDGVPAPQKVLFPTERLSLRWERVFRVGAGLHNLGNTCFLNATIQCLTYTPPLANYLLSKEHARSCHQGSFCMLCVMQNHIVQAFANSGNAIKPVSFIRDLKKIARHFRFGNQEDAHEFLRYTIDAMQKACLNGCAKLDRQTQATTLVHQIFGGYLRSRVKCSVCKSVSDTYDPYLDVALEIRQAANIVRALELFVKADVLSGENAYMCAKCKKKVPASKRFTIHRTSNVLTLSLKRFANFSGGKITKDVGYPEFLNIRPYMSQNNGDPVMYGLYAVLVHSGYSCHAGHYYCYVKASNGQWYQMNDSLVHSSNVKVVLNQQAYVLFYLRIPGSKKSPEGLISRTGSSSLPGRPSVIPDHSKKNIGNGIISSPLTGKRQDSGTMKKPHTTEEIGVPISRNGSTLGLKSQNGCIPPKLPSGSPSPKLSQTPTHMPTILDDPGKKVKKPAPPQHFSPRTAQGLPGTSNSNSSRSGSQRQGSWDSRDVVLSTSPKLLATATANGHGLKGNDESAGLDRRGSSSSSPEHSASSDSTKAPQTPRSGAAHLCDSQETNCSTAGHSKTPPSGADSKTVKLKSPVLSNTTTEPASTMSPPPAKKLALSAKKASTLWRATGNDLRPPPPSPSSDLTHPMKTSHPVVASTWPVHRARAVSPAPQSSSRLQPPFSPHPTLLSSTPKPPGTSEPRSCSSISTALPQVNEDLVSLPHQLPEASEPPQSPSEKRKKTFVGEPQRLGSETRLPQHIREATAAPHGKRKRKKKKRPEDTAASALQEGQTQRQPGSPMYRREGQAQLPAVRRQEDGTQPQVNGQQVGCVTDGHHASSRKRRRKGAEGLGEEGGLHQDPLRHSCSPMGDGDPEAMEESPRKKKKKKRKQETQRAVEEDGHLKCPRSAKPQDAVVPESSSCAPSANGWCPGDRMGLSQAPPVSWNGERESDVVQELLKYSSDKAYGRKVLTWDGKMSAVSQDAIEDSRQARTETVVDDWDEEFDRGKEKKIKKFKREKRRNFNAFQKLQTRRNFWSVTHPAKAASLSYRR
Summary of the method: as §1

USP38 = molecular target: T2, USP38 (UniProt Q8NB14)
T2 sequence (whole entry): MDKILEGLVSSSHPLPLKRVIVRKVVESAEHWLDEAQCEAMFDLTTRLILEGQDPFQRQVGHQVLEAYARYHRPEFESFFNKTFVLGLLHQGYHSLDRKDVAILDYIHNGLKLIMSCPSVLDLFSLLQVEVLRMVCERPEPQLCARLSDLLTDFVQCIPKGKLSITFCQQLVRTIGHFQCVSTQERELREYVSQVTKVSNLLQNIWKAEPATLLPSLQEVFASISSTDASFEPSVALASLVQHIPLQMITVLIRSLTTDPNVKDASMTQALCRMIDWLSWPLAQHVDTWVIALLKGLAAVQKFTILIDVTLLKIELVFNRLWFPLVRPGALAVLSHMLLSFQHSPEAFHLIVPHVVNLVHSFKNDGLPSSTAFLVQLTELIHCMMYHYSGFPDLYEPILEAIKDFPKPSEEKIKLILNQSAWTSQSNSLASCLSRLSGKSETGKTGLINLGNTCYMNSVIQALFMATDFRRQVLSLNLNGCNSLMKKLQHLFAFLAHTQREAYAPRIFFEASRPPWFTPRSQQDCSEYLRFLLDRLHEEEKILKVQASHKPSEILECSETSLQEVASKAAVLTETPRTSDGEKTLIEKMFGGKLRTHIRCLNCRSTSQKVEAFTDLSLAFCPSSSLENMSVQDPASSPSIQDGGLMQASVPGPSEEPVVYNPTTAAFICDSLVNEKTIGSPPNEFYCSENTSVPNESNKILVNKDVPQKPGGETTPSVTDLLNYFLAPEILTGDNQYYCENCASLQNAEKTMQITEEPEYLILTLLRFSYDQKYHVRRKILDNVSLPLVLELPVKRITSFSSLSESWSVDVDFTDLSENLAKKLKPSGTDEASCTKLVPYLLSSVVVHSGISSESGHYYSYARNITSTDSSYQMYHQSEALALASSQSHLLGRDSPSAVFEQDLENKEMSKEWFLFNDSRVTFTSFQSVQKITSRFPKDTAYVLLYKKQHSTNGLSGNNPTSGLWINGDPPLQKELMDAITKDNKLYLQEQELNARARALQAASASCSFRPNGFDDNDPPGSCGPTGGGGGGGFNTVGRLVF
Summary of the method: as §1

USP39 = molecular target: T3, USP39 (UniProt Q53GS9)
T3 sequence (whole entry): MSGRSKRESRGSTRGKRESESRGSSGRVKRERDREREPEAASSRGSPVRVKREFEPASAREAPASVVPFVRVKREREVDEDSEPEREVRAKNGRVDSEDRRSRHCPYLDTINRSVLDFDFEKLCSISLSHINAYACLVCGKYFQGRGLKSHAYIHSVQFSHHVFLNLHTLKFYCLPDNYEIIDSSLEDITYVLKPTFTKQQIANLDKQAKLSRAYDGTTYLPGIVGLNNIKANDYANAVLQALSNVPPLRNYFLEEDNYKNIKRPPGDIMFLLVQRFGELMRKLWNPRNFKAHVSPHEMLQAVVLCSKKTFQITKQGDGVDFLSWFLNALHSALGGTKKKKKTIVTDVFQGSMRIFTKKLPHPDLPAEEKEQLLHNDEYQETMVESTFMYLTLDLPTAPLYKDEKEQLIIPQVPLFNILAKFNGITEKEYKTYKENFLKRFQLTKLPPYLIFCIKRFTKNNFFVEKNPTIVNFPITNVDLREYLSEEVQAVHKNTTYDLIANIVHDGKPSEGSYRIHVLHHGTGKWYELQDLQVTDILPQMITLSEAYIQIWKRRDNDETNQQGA
Summary of the method: as §1

USP4 = molecular target: T4, USP4 (UniProt Q13107)
T4 sequence (whole entry): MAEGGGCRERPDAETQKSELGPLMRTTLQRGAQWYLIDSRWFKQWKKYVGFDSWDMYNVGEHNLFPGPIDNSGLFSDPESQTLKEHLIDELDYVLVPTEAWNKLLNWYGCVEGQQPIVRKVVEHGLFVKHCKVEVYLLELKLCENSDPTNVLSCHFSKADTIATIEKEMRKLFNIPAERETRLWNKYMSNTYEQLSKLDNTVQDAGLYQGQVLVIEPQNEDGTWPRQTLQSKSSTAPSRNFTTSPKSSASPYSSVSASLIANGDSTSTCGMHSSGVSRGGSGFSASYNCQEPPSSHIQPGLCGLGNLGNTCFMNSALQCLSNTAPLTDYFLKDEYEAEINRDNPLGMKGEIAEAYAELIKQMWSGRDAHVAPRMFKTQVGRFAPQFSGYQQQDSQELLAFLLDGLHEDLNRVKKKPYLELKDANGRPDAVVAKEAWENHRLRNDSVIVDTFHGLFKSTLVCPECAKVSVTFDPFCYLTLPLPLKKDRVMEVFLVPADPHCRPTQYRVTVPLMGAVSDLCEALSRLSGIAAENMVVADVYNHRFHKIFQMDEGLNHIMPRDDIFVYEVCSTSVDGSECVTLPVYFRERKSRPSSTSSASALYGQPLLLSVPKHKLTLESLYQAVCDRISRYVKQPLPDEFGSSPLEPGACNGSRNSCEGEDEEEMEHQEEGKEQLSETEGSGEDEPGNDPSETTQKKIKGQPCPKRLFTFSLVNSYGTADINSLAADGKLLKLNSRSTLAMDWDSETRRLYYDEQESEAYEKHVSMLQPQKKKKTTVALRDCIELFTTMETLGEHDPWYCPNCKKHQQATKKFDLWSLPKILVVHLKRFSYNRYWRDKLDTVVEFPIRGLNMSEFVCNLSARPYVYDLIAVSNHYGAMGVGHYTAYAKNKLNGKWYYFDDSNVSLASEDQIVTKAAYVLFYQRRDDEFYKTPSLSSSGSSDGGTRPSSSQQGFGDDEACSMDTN
Summary of the method: as §1

Measured: log2 ratio of Biotin-Ahx-Ub-VS probe labelling

O=C(CCl)NCc1noc(C2CC2)n1
inactive: USP34 -0.18 | USP36 -0.144 | USP38 -0.0158 | USP39 0.182 | USP4 0.00316
